Drawing on ChEMBL document CHEMBL4513139, “CO-ADD screening of University of Strathclyde (UK) compounds”, this text covers Inhibition for ten compounds.

Potency and affinity values are given separately.

Broadly, the Inhibition is the relative decrease from the control value, in per cent.

This test concerns Klebsiella pneumoniae. As to conditions: Concentration 32 ug.mL-1; ASSAY_TEST Inhibition of Bacterial Growth; detection method Absorption (OD600); MEDIA CAMHB; plate type 384well; NBS; CORNING #3640; time 18 hr.
For `COc1ccc(/C=C(/C(=O)Nc2cc(C(=O)Nc3cc(C(=O)NCCCN(C)C)n(C)c3)n(C)c2)c2ccc(OC)cc2)cc1.O=C(O)C(F)(F)F`, the Inhibition is listed as 4.2%. The figure for `COc1cccc(C(=N)Nc2cc(C(=O)Nc3cc(C(=O)Nc4cc(C(=O)NCCCN(C)C)n(C)c4)n(C)c3)n(C)c2)c1.O=C(O)C(F)(F)F.O=C(O)C(F)(F)F` is 5.64%. The figure for `COc1ccc(CC(=O)Nc2cc(C(=O)Nc3cc(C(=O)Nc4cn(CCCN(C)C)cn4)n(C)c3)n(C)c2)cc1.O=C(O)C(F)(F)F` is 2.03%; for `Cc1ncc(Cn2cc(CCO)nn2)c(N)n1` it is -3.23%.

Take `Cn1cc(NC(=O)c2cc(NC(=O)c3ccc(/C=C/c4cccc(F)c4)cc3)cn2C)cc1C(=O)NCCN1CCOCC1.O=C(O)C(F)(F)F`: the Inhibition is -2.66%. The figure for `Cc1ncc(Cn2cc(CCCN)nn2)c(N)n1.Cl` is -8.29%.

In the case of `COc1cccc(C(=N)Nc2cc(C(=O)Nc3cc(C(=O)Nc4cn(CCCN(C)C)cn4)n(C)c3)n(C)c2)c1.O=C(O)C(F)(F)F.O=C(O)C(F)(F)F`, the Inhibition amounted to 25.01%. Consider `CCOC(=O)CCC(NC(=O)c1ccc(NCc2cn(Cc3cnc(C)nc3N)nn2)cc1)C(=O)OCC` (stereo not given), for which the Inhibition is -10.59%. The figure for `Cn1cc(NC(=O)c2cc(NC(=O)CCC(=O)O)cn2C)cc1C(=O)NCCN1CCOCC1.O=C(O)C(F)(F)F` is 14.45%; for `CN(C)CCCNC(=O)c1cc(NC(=O)c2cc(NC(=O)c3cc(NC(=N)N)cn3C)cn2C)cn1C.O=C(O)C(F)(F)F.O=C(O)C(F)(F)F` it is 7.81%.
